Assay results from the supplement of paper PMC12669032.

What was measured:
Assay in all cases: growth AUC relative to DMSO control (median of replicates) (fraction); higher = more growth (less inhibition), active = hit call of the paper
Conditions in all cases: 20 µM; 24 h;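 active = AUC reduced over 20% with Padj below 0.05 in at least 2 of 3 replicates; inactive = otherwise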
Akkermansia muciniphila = system: Akkermansia muciniphila
Procedure, shortened: (§1)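 Area under the growth curve was normalised to the plate median of solvent-only wells, except on the industrial chemical plate, where row and column medians were used. Curves came from gut bacterial monocultures grown anaerobically at 37 °C in mGAM with 20 µM compound (1% DMSO), starting at OD600 0.05 and read at OD600 every hour for 24 h. The minimum OD of each curve was set to 0, and values are medians of three biological replicates grown on separate days.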

Bacteroides caccae = system: Bacteroides caccae
Procedure, shortened: as §1

Bacteroides clarus = system: Bacteroides clarus
Procedure, shortened: as §1

Bacteroides dorei = system: Bacteroides dorei
Procedure, shortened: as §1

Bacteroides stercoris = system: Bacteroides stercoris
Procedure, shortened: as §1

[1] = system: Bacteroides thetaiotaomicron
Procedure, shortened: as §1

Bacteroides uniformis = system: Bacteroides uniformis
Procedure, shortened: as §1

[2] = system: Bifidobacterium longum subsp. longum
Procedure, shortened: as §1

Clostridium difficile = system: Clostridium difficile
Procedure, shortened: as §1

Collinsella aerofaciens = system: Collinsella aerofaciens
Procedure, shortened: as §1

Coprococcus comes = system: Coprococcus comes
Procedure, shortened: as §1

Escherichia coli ED1a = system: Escherichia coli ED1a
Procedure, shortened: as §1

Escherichia coli IAI1 = system: Escherichia coli IAI1
Procedure, shortened: as §1

Eubacterium rectale = system: Eubacterium rectale
Procedure, shortened: as §1

[3] = system: Fusobacterium nucleatum subsp. animalis
Procedure, shortened: as §1

Lactobacillus gasseri = system: Lactobacillus gasseri
Procedure, shortened: as §1

Lactobacillus paracasei = system: Lactobacillus paracasei
Procedure, shortened: as §1

Odoribacter splanchnicus = system: Odoribacter splanchnicus
Procedure, shortened: as §1

[4] = system: Parabacteroides distasonis
Procedure, shortened: as §1

Parabacteroides merdae = system: Parabacteroides merdae
Procedure, shortened: as §1

Measured: growth AUC

Cc1nc(C(F)(F)F)c(C(=O)Nc2c(Br)cc(OC(F)(F)F)cc2Br)s1
inactive: Akkermansia muciniphila 1.05 | Bacteroides caccae 0.984 | Bacteroides clarus 0.98 | Bacteroides dorei 0.946 | Bacteroides stercoris 1.06 | [1] 0.945 | Bacteroides uniformis 0.986 | [2] 1 | Clostridium difficile 1.03 | Collinsella aerofaciens 1.01 | Coprococcus comes 1.06 | Escherichia coli ED1a 1.02 | Escherichia coli IAI1 1.02 | Eubacterium rectale 0.852 | [3] 1.09 | Lactobacillus gasseri 1.15 | Lactobacillus paracasei 1.1 | Odoribacter splanchnicus 0.942 | [4] 0.944 | Parabacteroides merdae 1

CC(C)N(C(=O)C(=O)O)c1ccc(F)cc1
inactive: Akkermansia muciniphila 1.04 | Bacteroides caccae 1.02 | Bacteroides clarus 1.03 | Bacteroides dorei 1.02 | Bacteroides stercoris 1.23 | [1] 1.02 | Bacteroides uniformis 0.993 | [2] 1.05 | Clostridium difficile 1.03 | Collinsella aerofaciens 1.01 | Coprococcus comes 0.985 | Escherichia coli ED1a 1.03 | Escherichia coli IAI1 1.02 | Eubacterium rectale 1.05 | [3] 1.18 | Lactobacillus gasseri 1.05 | Lactobacillus paracasei 1 | Odoribacter splanchnicus 1.04 | [4] 1 | Parabacteroides merdae 1.01

Cc1ccc(Cl)cc1
inactive: Akkermansia muciniphila 0.981 | Bacteroides caccae 0.982 | Bacteroides clarus 1.03 | Bacteroides dorei 1.04 | Bacteroides stercoris 0.936 | [1] 1.01 | Bacteroides uniformis 1.01 | [2] 0.993 | Clostridium difficile 1.04 | Collinsella aerofaciens 1 | Coprococcus comes 1 | Escherichia coli ED1a 1.01 | Escherichia coli IAI1 1.05 | Eubacterium rectale 0.962 | [3] 1.1 | Lactobacillus gasseri 1.06 | Lactobacillus paracasei 0.997 | Odoribacter splanchnicus 0.964 | [4] 0.984 | Parabacteroides merdae 0.99

O=C(NCc1ncc(C(F)(F)F)cc1Cl)c1c(Cl)cccc1Cl
inactive: Akkermansia muciniphila 0.937 | Bacteroides caccae 0.973 | Bacteroides clarus 0.967 | Bacteroides dorei 0.975 | Bacteroides stercoris 1.17 | [1] 0.95 | Bacteroides uniformis 1.02 | [2] 1.04 | Clostridium difficile 1 | Collinsella aerofaciens 0.987 | Coprococcus comes 1.03 | Escherichia coli ED1a 0.963 | Escherichia coli IAI1 1.03 | Eubacterium rectale 0.98 | [3] 1.01 | Lactobacillus gasseri 1.04 | Lactobacillus paracasei 0.981 | Odoribacter splanchnicus 0.938 | [4] 0.971 | Parabacteroides merdae 0.979

N#Cc1c(N)nc(NC2CC2)nc1N
inactive: Akkermansia muciniphila 0.971 | Bacteroides caccae 1.03 | Bacteroides clarus 0.972 | Bacteroides dorei 1.02 | Bacteroides stercoris 0.984 | [1] 1.01 | Bacteroides uniformis 0.987 | [2] 0.899 | Clostridium difficile 1.06 | Collinsella aerofaciens 1.05 | Coprococcus comes 1.01 | Escherichia coli ED1a 0.991 | Escherichia coli IAI1 0.992 | Eubacterium rectale 0.935 | [3] 0.994 | Lactobacillus gasseri 0.939 | Lactobacillus paracasei 0.972 | Odoribacter splanchnicus 1.01 | [4] 1.02 | Parabacteroides merdae 1

S=C([S-])NCCNC(=S)[S-].[Zn+2]
inactive: Akkermansia muciniphila 1.16 | Bacteroides caccae 1.05 | Bacteroides clarus 0.989 | Bacteroides dorei 0.999 | Bacteroides stercoris 0.983 | [1] 0.978 | Bacteroides uniformis 1.03 | [2] 0.995 | Clostridium difficile 0.972 | Collinsella aerofaciens 0.992 | Coprococcus comes 0.994 | Escherichia coli ED1a 0.998 | Escherichia coli IAI1 0.992 | Eubacterium rectale 1.1 | [3] 0.978 | Lactobacillus gasseri 0.966 | Lactobacillus paracasei 1.01 | Odoribacter splanchnicus 0.999 | [4] 1.01 | Parabacteroides merdae 0.974

Cc1ccc(C(C)NC(=O)[C@@H](NC(=O)OC(C)C)C(C)C)cc1 (stereo not given in full)
inactive: Akkermansia muciniphila 1.06 | Bacteroides caccae 0.975 | Bacteroides clarus 1.03 | Bacteroides dorei 1.01 | Bacteroides stercoris 1.11 | [1] 0.984 | Bacteroides uniformis 0.973 | [2] 0.97 | Clostridium difficile 0.951 | Collinsella aerofaciens 0.986 | Coprococcus comes 1.01 | Escherichia coli ED1a 1.01 | Escherichia coli IAI1 0.992 | Eubacterium rectale 1.08 | [3] 1.08 | Lactobacillus gasseri 0.895 | Lactobacillus paracasei 1.02 | Odoribacter splanchnicus 0.953 | [4] 0.917 | Parabacteroides merdae 1.01

CC1=C(c2ccccc2)C(=O)N(C(C)(C)c2cc(Cl)cc(Cl)c2)CO1
inactive: Akkermansia muciniphila 1.11 | Bacteroides caccae 0.962 | Bacteroides clarus 0.925 | Bacteroides dorei 0.981 | Bacteroides stercoris 0.895 | [1] 0.93 | Bacteroides uniformis 0.917 | [2] 0.956 | Clostridium difficile 1.02 | Collinsella aerofaciens 0.965 | Coprococcus comes 0.972 | Escherichia coli ED1a 1.01 | Escherichia coli IAI1 0.987 | Eubacterium rectale 0.982 | [3] 0.935 | Lactobacillus gasseri 1.01 | Lactobacillus paracasei 1.04 | Odoribacter splanchnicus 0.972 | Parabacteroides merdae 0.811
active: [4] 0.732

O=S(=O)(Cc1ccc(Cl)cc1)c1ccc(Cl)cc1
inactive: Akkermansia muciniphila 0.848 | Bacteroides caccae 1 | Bacteroides clarus 0.981 | Bacteroides dorei 1.02 | Bacteroides stercoris 1.12 | [1] 0.963 | Bacteroides uniformis 0.997 | [2] 1.03 | Clostridium difficile 1.01 | Collinsella aerofaciens 1.01 | Coprococcus comes 0.978 | Escherichia coli ED1a 0.97 | Escherichia coli IAI1 1.02 | Eubacterium rectale 1.02 | [3] 0.977 | Lactobacillus gasseri 1.04 | Lactobacillus paracasei 1.03 | Odoribacter splanchnicus 0.995 | [4] 1 | Parabacteroides merdae 0.98

Cc1[nH]oc(=O)c1N=Nc1ccccc1Cl
inactive: Akkermansia muciniphila 0.935 | Bacteroides caccae 0.996 | Bacteroides clarus 0.95 | Bacteroides dorei 0.951 | Bacteroides stercoris 0.828 | [1] 1.01 | Bacteroides uniformis 1.02 | [2] 1.04 | Clostridium difficile 0.964 | Collinsella aerofaciens 0.961 | Coprococcus comes 1.01 | Escherichia coli ED1a 0.989 | Escherichia coli IAI1 0.962 | Eubacterium rectale 1.03 | [3] 0.839 | Lactobacillus gasseri 0.931 | Lactobacillus paracasei 0.955 | Odoribacter splanchnicus 1.06 | [4] 0.987 | Parabacteroides merdae 0.949

CCOC(N)=O
inactive: Akkermansia muciniphila 1.13 | Bacteroides caccae 1.01 | Bacteroides clarus 1.02 | Bacteroides dorei 1.04 | Bacteroides stercoris 1.17 | [1] 1.01 | Bacteroides uniformis 1.01 | [2] 1.06 | Clostridium difficile 1.01 | Collinsella aerofaciens 1.01 | Coprococcus comes 1.03 | Escherichia coli ED1a 1.01 | Escherichia coli IAI1 1.03 | Eubacterium rectale 1 | [3] 1.04 | Lactobacillus gasseri 1.02 | Lactobacillus paracasei 1.02 | Odoribacter splanchnicus 0.955 | [4] 1.1 | Parabacteroides merdae 1.03

CCCCCCCC/C=C\CCCCCCCCCCCCC
inactive: Akkermansia muciniphila 0.969 | Bacteroides caccae 0.961 | Bacteroides clarus 0.982 | Bacteroides dorei 1.05 | Bacteroides stercoris 0.986 | [1] 0.995 | Bacteroides uniformis 0.997 | [2] 0.964 | Clostridium difficile 1.05 | Collinsella aerofaciens 1.02 | Coprococcus comes 1 | Escherichia coli ED1a 0.987 | Escherichia coli IAI1 1.03 | Eubacterium rectale 0.946 | [3] 0.961 | Lactobacillus gasseri 1.08 | Lactobacillus paracasei 0.875 | Odoribacter splanchnicus 0.968 | [4] 1.01 | Parabacteroides merdae 0.991
